Values joined by “and” are separate entries in the source; they are usually repeats but may differ in a detail not shown here. Equal values may be shown once. Hit rate of the full screen: of about 300,000 compounds, about 5,400 (1.8%) were called active. Entries that show only a call come without a potency. Not shown: some 28% with an inconclusive outcome. Calls come from the whole dose curve; tested in HEK293 cells. Many of the other results were omitted from the sample, so actives are more common in it than they were. A structure can be active in one record and inactive in another.

This passage reports Potency results from PubChem BioAssay AID540276 (National Center for Advancing Translational Sciences (NCATS), 2011).
Potency is the fitted concentration of half-maximal effect.

The nature of the experiment: qHTS for inhibitors of binding or entry into cells for Marburg Virus. As to conditions: Marburg virus pseudotyped entry inhibition, cell reporter; series mostly up to 37.8 µM.
In the case of `COc1ccc(CNC(=O)c2cc3c(=O)[nH]c4ccccc4c3s2)cc1`, the Potency entry was “inactive”.
Then `COC(=O)C/C=C/[C@@H](C)[C@@H](/C=N/OC[C@@H](O)[C@H]1O[C@@H]2OC(C)(C)O[C@@H]2[C@H]1O)OC`, with “inactive”; and `CCOC(=O)c1c(-c2cccc(C)c2)csc1NC(=O)c1c(-c2ccccc2)noc1C`, with 0.316 µM (active).
Then `O=C(CN1CCN(C(=O)C2CCCO2)CC1)Nc1c(Cl)cccc1Cl` (centres undefined), with “inactive”; and `N#C/C(=C1\CCCN1)c1nc(-c2ccccc2)cs1`, with “inactive”.
Take `COC1=NC2=NCCN2C(OC)=N1`: the Potency result is “inactive”.
On to `Cc1ccc(C(c2nnnn2C(C)(C)C)N2CCc3ccccc3C2)cc1` (centres undefined), for which the Potency entry is “inactive”.
As to `Cc1ccc(Oc2cnn(-c3ccccc3)c(=O)c2Br)cc1`, the Potency entry is “inactive”.
Then `CCOC(=O)C1CCN(c2nc3ccccc3nc2[C@@H](C#N)C(=O)OC(C)C)CC1`, with “inactive”; and `c1cnc(NC2C3CC4CC(C3)CC2C4)nc1` (centres undefined), with “inactive”.
Then `CCOC(=O)C1CCCN(CCSc2ccc(C)cc2)C1` (centres undefined), with “inactive”; and `O=[N+]([O-])c1ccc(C=Nc2ccc(Cl)cc2Cl)s1`, with 5.8 µM (active).
Then `O=C(c1ccc(N2CCOCC2)c([N+](=O)[O-])c1)N1CCN(c2ccccc2F)CC1`, with “inactive”; and `Cc1c(C(=O)NCCN2CCOCC2)sc2nc(-c3ccc(F)cc3)cn12`, with “inactive”; and `COc1cc(C(=O)NCC(=O)NCCSc2ccc(Br)cc2)cc(OC)c1OC`, with “inactive”.
In the case of `CCOc1ccc(NC(=O)CN2CCN(CC(=O)Nc3ccc(OC)cc3)CC2)cc1`, the Potency entry is “inactive”.
Then `O=C(NNc1c2ccccc2nc2ccccc12)c1cc2ccccc2cc1O`, with 3.16 µM (active).
Then `CC1CCN(C(=O)COC(=O)CCC(=O)c2cccs2)CC1`, with “inactive”; and `Cc1ccc(S(=O)(=O)N2CCC(C(=O)N3CCCCCCC3)CC2)cc1`, with “inactive”.
For `Cc1ccc(S(=O)(=O)c2cc3c(=O)n4cccc(C)c4nc3n(CCc3ccccc3)c2=N)cc1C`, the Potency result is “inactive”.
Then `O=C1CCCN1C(=O)COc1ccc([N+](=O)[O-])cc1`, with “inactive”; and `CCCC(C(=O)OCCN(CC)CC)(c1ccccc1)c1ccccc1`, with 10 µM (active).
Consider `COc1ccc(/C=C/C(=O)Nc2ccc(C34CC5CC(CC(O)(C5)C3)C4)cc2)cc1OC`, for which the Potency was 6.51 µM (active).
Then `CC(=O)CSc1nc(CCc2ccccc2)c(C#N)c(=O)[nH]1`, with “inactive”; and `O=C(O)c1ccc(/C=N/Nc2nc(N3CCCCC3)nc(N3CCCCC3)n2)cc1`, with “inactive”; and `O=C(/C=C/c1ccccc1)c1ccoc1`, with “inactive”.
In the case of `O=C(Cn1c(-c2ccccn2)nc2ccccc21)NCCN1CCOCC1`, the Potency entry is “inactive”.
For the compound `Cc1ccc(S(=O)(=O)NC2CCCCCC2)cc1`, the Potency result was “inactive”.
Turning to `O=C(OCC(=O)N1CCCCCC1)c1ccc(Br)c(S(=O)(=O)N2CCOCC2)c1`, the Potency result is “inactive”.
Then `CCOc1ccc(NC(=O)c2cn(C3CCCCC3)c(=O)c3c2c2ccccc2n3C)cc1`, with “inactive”; and `Cc1cccc(-n2c(SCC(N)=O)nc3c(oc4ccccc43)c2=O)c1`, with “inactive”; and `Cc1cccc(C(CC(=O)NCC2(c3ccccc3)CCCC2)c2ccccc2)c1O` (centres undefined), with 10 µM (active).
Then `COc1cc([C@H]2[C@@H]3C(=O)N(c4ccc(F)cc4)C(=O)[C@H]3ON2c2ccccc2)ccc1O`, with “inactive”; and `CCOc1ccc(C(=O)NCC(=O)N2CCCCCCC2)cc1OCC`, with “inactive”.
Turning to `Cc1cc(NC(=O)CSc2nnnn2-c2ccc(F)cc2)no1`, the Potency result was “inactive”.
Consider `CSc1nc(-c2ccccc2)nc(C(Cl)Cl)n1`, for which the Potency was 3.55 µM (active).
Then `COc1ccc(C(=O)COC(=O)c2c(C)noc2C)cc1Cl`, with “inactive”.
Then `CC1CCN(C(=O)/C(=C\c2ccccc2)NC(=O)c2ccccc2)CC1`, with “inactive”; and `CC(=O)Oc1cccc(C(=O)Nc2ccccc2NC(=O)c2cccc(OC(C)=O)c2)c1`, with “inactive”.
As to `c1ccc(Nc2nc(N3CCOCC3)c3ccccc3n2)cc1`, the Potency was 12.6 µM (active).
Then `C/C(=N\Nc1ccccc1)c1cccs1`, with “inactive”; and `CC(C)Nc1nnc(SC(C)C(=O)N(C)C2CCCCC2)s1` (centres undefined), with “inactive”.
In the case of `Cc1ccc2nc(Nc3ccccc3O)nc(-c3ccccc3)c2c1`, the Potency entry was “inactive”.
With `COc1ccc(N2CCN(CCNC(=O)Nc3cc(Cl)ccc3Cl)CC2)cc1`, the Potency result was “inactive”.
In the case of `CN(CC(=O)NCCc1ccc(S(N)(=O)=O)cc1)CC(=O)Nc1ccc(F)c(F)c1F`, the Potency result is “inactive”.
Consider `Cc1cc(O)ccc1-c1cnc2ccccc2n1`, for which the Potency result was “inactive”.
Then `CC(NCc1nc2ccccc2n1C)C12CC3CC(CC(C3)C1)C2` (centres undefined), with 11.2 µM (active).
Then `O=C(Nc1ccc(S(=O)(=O)N2CCOCC2)cc1)C1CCN(S(=O)(=O)c2ccc(Cl)cc2)CC1`, with “inactive”; and `COc1ccc(N2CC(NS(=O)(=O)c3ccc4ccccc4c3)CC2=O)cc1` (centres undefined), with “inactive”; and `CC(NCC(=O)Nc1ccccc1C(=O)NC1CC1)c1ccccc1Cl` (centres undefined), with “inactive”.
Then `Nc1cc(=O)n(Cc2ccccc2)c(=O)n1Cc1ccccc1`, with “inactive”.
As for `Cc1ccc(NC(=O)CCN2CCc3ccccc3C2)cc1`, the Potency result is “inactive”.
For the compound `CCOc1ccc(CCNC(=O)CSc2cc(=O)n(C)c3ccc(Cl)cc23)cc1OCC`, the Potency result was “inactive”.
With `COc1ccc(C(=O)Nc2ccccc2C(=O)N2CCN(c3ccccc3)CC2)cc1`, the Potency entry was “inactive”.
Then `Cc1cc(O)cc(O)c1C(=O)Cc1cnn(-c2ccccc2)c1`, with “inactive”; and `Oc1cc2c(cc1O)CN(C(=S)NCCc1ccc(Cl)cc1)CCC2`, with “inactive and 355 nM (active)”; and `O=C(CCl)NNc1cccc(Cl)n1`, with “inactive”.
`CCOc1ccc(C2NC(=S)NC3=C2CCc2ccccc23)cc1` (centres undefined): the Potency is 7.94 µM (active).
Then `N#CC1(Nc2ccc(-c3ccc(Cl)cc3)cc2)CCCC1`, with “inactive”.
Then `CC(=O)Nc1ccc(C(=O)/C=C/c2ccc[nH]2)cc1`, with “inactive”; and `Cc1ccc(S(=O)(=O)Nc2ccc(F)c(S(=O)(=O)N3CCOCC3)c2)cc1`, with “inactive”; and `Cc1ccc(CS(=O)Cc2ccc(C(=O)N3CCOCC3)o2)cc1` (centres undefined), with “inactive”.
Then `COc1ccc(CCNc2nc(C)cc(C)n2)cc1OC`, with “inactive”.
Regarding `COc1ccc(COC(=O)c2ccc(Cl)c(S(=O)(=O)N3CCOCC3)c2)cc1F`, the Potency result is “inactive”.
